This note sets out measurements from PubChem BioAssay (Tox21).

A short description of test [1]: qHTS assay to identify small molecule antagonists of the estrogen related receptor (ERR) signaling pathway from Tox21 library - cell viability counter screen (AID 1224834). Further: nearly all actives have a fitted effect of over 30% in size. The procedure, abridged:
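In this quantitative HTS format, ERR cells receive compounds in DMSO and are incubated for 17.5 h at 37 C. Live-cell protease activity is then detected with CellTiter-Fluor.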
In general terms: In qHTS, concentration-response curves come from the screen itself.

The target in test [2] is Luciferin 4-monooxygenase (Photinus pyralis) (UniProt P08659). As to the kind of experiment: qHTS assay to identify small molecule inhibitors of firefly luciferase (AID 1224835). Further: nearly all actives have a fitted effect of over 25% in size. Summed up:
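Biochemical qHTS: compounds run as interplate titrations against purified firefly enzyme, with D-luciferin and ATP each at its KM concentration. Light output recorded by CCD imaging.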

Test [3] is described as follows: qHTS assay to identify small molecule agonists of the constitutive androstane receptor (CAR) signaling pathway - cell viability counter screen (AID 1224836). Further: nearly all actives have a fitted effect of over 45% in size. Summed up: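 Cells were seeded and incubated 4 hrs. Compounds were added across 15 concentrations together with PK11195 at 0.75 uM final. Plates were incubated 23 hrs at 37 C. CellTiter-Fluor was added and fluorescence measured.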

Test [4] in a line: qHTS assay to identify small molecule antagonists of the constitutive androstane receptor (CAR) signaling pathway - cell viability counter screen (AID 1224837). Further: nearly all actives have a fitted effect of over 45% in size. The procedure, abridged:
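In quantitative HTS format, compounds at 15 concentrations were applied to HepG2 cells double-transfected with hCAR and CYP2B6-2.2kb under 50 nM CITCO stimulation; live-cell protease activity was read after 23 hr via CellTiter-Fluor.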

Test [5] addresses Nuclear receptor subfamily 1 group I member 3 (Homo sapiens) (UniProt Q14994). As to the kind of experiment: qHTS assay to identify small molecule agonists of the constitutive androstane receptor (CAR) signaling pathway (AID 1224839). Further: nearly all actives have a fitted effect of over 15% in size. Further: potency means the concentration at half of the fitted maximal effect.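 On activation: HepG2 cells stably carrying human CAR and a CYP2B6 luciferase reporter.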 Summed up: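 Cells were plated and incubated 4 hrs, then dosed with compounds at 15 concentrations. PK11195 was added to 0.75 uM final. After 24 hrs at 37 C, luciferase luminescence was measured.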

Test [6] can be described thus: qHTS assay to identify small molecule antagonists of the estrogen related receptor signaling pathway with the pleiotropic PPARgamma coactivator (PGC) from Tox21 10K library - cell viability counter screen (AID 1224840; active means well fitted cell-killing curve with a large enough effect in the repeat runs, not every such curve was filed as active; further: nearly all actives have a fitted effect of over 40% in size). The procedure, abridged: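 Viability counter screen, PGC/ERR cells: 17.5 h compound exposure at 37 C, CellTiter-Fluor fluorescence endpoint.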
Test [7] in a line: qHTS assay to identify small molecule antagonists of the estrogen related receptor signaling pathway with the pleiotropic PPARgamma coactivator (PGC) from Tox21 10K library (AID 1224841; call rule not given here; further: actives are mostly falling curves and most rising ones were filed inactive; nearly all actives have a fitted effect of over 50% in size). Summed up: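 In the PGC/ERR line, DMSO solutions of test chemicals are pin-delivered to 2,000 cells/well six hours after dispensing. Following eighteen hours' incubation, One-Glo reagent is added and luminescence recorded.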

A short description of test [8]: qHTS assay to identify small molecule agonists of the estrogen related receptor signaling pathway with the pleiotropic PPARgamma coactivator (PGC) from Tox21 10K library (AID 1224842). Further: nearly all actives have a fitted effect of over 15% in size. Summed up: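 PGC/ERR reporter cell line, 2,000 cells per well, incubated 6 h at 37 C before 23 nL compound in DMSO was added. After 18 h at 37 C, One-Glo luminescence read following 30 min at room temperature.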

Test [9] concerns the target Thyrotropin receptor (Homo sapiens) (UniProt P16473). As to the kind of experiment: qHTS assay to identify small molecule agonists of the thyroid stimulating hormone receptor (TSHR) signaling pathway (AID 1224843; calls by dose curve; further: nearly all actives have a fitted effect of over 45% in size). Summed up: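 Agonist-mode screen: TSHR HEK293 cells received test chemicals for half an hour at room temperature, then HTRF cAMP detection reagents for one hour prior to fluorescence measurement. Each chemical ran as a 15-concentration series, triplicated.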

The nature of test [10]: qHTS assay to identify small molecule agonists of H2AX (AID 1224845; active means well fitted activation curve with a large enough effect in the signal ratio in the repeat runs, not every such curve was filed as active; the % refers to the signal ratio). Summed up: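 Wild-type CHO-K1 cells, plated overnight, exposed 3hr at 37C to 15 concentrations (0.76% DMSO final). Lysed, then HTRF anti-pH2AX (S139) cryptate and anti-H2AX-d2 antibodies, 24 hr room temperature; 665/620 nm emission read.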
The nature of test [11]: qHTS assay to identify small molecule agonists of the hypoxia (HIF-1) signaling pathway (AID 1224846; active means well fitted activation curve with a large enough effect in the signal ratio in the repeat runs, not every such curve was filed as active; the % refers to the signal ratio). Summed up: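 In ME-180 cells bearing an HRE-bla construct, 17 h treatment with DMSO-dissolved compounds at 37C was followed by CCF4-AM loading to quantify reporter induction.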
A short description of test [12]: qHTS assay to identify small molecule agonists of H2AX - cell viability counter screen (AID 1224847; calls by dose curve; further: nearly all actives have a fitted effect of over 30% in size; further: potency means the concentration at half of the fitted maximal effect). The procedure, abridged: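 Cytotoxicity counter screen in wild-type CHO-K1 cells: a 3 hr compound treatment at 37C across 15 concentrations, followed by CellTiter-Glo luminescence to gauge viable cells.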
Test [13] is described as follows: qHTS assay to identify small molecule antagonists of the estrogen related receptor (ERR) signaling pathway from Tox21 library (AID 1224848). Further: nearly all actives have a fitted effect of over 50% in size. The procedure, abridged: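 Quantitative high-throughput format: ERR reporter cells (2,000/well) pre-incubated 6 h, treated 18 h at 37 C with compounds in DMSO alongside positive and negative controls, then read by ONE-Glo luminescence.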

Test [14] is described as follows: qHTS assay to identify small molecule agonists of the estrogen related receptor (ERR) signaling pathway from Tox21 library (AID 1224849; calls by dose curve; further: nearly all actives have a fitted effect of over 15% in size). The conditions noted are these: ERR reporter cell line, ONE-Glo luciferase, 18 h; at 92.4 µM (top of the series) unless noted. Summed up:
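Reporter cells (ERR, NTP source) treated with Tox21 10K compounds 18 h, 37 C. Readout: ONE-Glo luminescence, 30 min RT.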

Test [15] can be described thus: qHTS RealTime-Glo MT Cell Viability Assay in HepG2 cells - 24 hour (AID 1224867). Further: nearly all actives have a fitted effect of over 50% in size. Summed up:
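Cell number in HepG2 cultures estimated from NanoLuc luminescence generated by metabolic reduction of a prosubstrate by living cells. The homogeneous, nonlytic format allowed repeated reads at 0, 8, 16, 24, 32 and 40 h of compound exposure.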

Test [16] in a line: qHTS RealTime-Glo MT Cell Viability Assay in HEK293 cells - 32 hour (AID 1224868). Further: nearly all actives have a fitted effect of over 50% in size. Further: potency means the concentration at half of the fitted maximal effect. Summed up:
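Homogeneous bioluminescent viability format in HEK293 cells (600 cells/well). Following 5 h at 37 C/5% CO2, 23 nL compound was pintooled; the signal was measured repeatedly during 40 h incubation.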

Test [17] can be described thus: A CellTox Green Cytotoxicity Assay to monitor cytotoxicity in HEK293 cells - 0 hour (AID 1224869). Further: nearly all actives have a fitted effect of over 50% in size. The procedure, abridged:
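Homogeneous no-lysis format: HEK293 cell suspension mixed with CellTox Green reagent, seeded, incubated 5 h at 37 C/5% CO2, then dosed by pintool with compound in DMSO.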

Test [18] is described as follows: qHTS assay to identify small molecule agonists of the hypoxia (HIF-1) signaling pathway - cell viability counter screen (AID 1224844; calls by dose curve; further: nearly all actives have a fitted effect of over 50% in size). The procedure, abridged: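 Same wells as the HIF-1 reporter screen; ME-180 cells carrying HRE-bla, 17 hr treatment at 37C; CellTiter-Glo luminescence read after 30 min at room temperature.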

“And” between values parts separate entries of the source, which are not always exact repeats. Identical values can stand only once. Inconclusive results are not listed. More than one record can exist for a structure, and the calls need not agree. The source made the active and inactive calls. Unless noted, the call rests on the fitted dose curve; in most records, active means well fitted curve in the direction sought with a large enough effect in the repeat runs; inconclusive means weak or mixed curves; inactive means no such curve, though single readings can be large; an effect the other way counts as inactive or inconclusive.
On the % scale 0 is the no-effect control and ±100 the full control effect.

Chain of Thyrotropin receptor (Homo sapiens) (P16473 whole entry, looked up): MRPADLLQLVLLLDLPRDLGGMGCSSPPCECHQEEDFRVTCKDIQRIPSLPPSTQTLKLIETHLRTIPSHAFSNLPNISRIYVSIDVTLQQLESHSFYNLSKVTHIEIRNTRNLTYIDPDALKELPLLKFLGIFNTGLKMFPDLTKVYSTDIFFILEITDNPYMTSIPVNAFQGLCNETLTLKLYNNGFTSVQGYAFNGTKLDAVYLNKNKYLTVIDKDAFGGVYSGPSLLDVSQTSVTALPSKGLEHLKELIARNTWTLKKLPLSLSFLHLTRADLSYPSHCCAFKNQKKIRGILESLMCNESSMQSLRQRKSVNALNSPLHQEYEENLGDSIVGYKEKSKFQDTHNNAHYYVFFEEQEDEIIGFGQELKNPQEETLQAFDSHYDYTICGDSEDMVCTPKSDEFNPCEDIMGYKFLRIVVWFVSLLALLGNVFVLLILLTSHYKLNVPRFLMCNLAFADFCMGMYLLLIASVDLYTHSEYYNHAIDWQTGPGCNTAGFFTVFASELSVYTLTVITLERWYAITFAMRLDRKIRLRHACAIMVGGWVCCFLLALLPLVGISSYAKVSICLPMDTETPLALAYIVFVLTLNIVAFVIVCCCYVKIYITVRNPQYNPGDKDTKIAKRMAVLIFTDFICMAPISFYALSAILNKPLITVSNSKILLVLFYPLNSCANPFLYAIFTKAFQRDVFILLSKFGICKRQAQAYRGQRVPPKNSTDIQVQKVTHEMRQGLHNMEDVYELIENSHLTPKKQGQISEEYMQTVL
Chain of Nuclear receptor subfamily 1 group I member 3 (Homo sapiens) (Q14994 whole entry, looked up): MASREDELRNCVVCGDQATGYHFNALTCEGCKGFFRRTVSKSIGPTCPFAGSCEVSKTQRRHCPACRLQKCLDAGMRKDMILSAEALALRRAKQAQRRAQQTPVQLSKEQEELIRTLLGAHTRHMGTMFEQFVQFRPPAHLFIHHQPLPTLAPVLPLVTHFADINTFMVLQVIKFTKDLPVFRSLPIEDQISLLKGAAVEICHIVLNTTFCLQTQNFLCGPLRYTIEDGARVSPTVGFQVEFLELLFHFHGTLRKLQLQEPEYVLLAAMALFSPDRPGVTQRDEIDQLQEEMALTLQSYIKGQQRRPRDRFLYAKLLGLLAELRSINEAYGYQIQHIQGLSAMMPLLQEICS
Chain of Luciferin 4-monooxygenase (Photinus pyralis) (P08659 whole entry, looked up): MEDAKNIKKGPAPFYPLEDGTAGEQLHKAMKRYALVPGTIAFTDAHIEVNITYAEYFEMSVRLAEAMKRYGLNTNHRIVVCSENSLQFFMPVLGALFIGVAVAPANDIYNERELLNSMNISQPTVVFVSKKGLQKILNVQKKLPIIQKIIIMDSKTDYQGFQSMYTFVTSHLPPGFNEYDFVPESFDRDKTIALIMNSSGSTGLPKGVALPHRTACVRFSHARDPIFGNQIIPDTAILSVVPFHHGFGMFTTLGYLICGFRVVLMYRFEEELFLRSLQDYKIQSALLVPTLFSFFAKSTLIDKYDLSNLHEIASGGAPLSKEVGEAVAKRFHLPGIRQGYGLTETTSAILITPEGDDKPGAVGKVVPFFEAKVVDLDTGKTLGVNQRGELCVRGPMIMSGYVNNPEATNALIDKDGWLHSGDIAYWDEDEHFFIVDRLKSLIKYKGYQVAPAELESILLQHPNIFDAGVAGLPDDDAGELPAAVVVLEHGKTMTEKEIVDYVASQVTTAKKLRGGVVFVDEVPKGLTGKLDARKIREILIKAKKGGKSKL

As to `C[C@H]1CNCCc2ccc(Cl)cc21`, the Potency entry in test [1], in test [2], in test [3], in [4], in [5] and in [6] was “inactive” in each case. Also, the Potency result in [7], in test [8], in test [9], in test [10], in test [12] and in test [13] was “inactive” in each case. In addition, the Potency entry in [15], in test [16] and in test [17] was “inactive” in each case. Further, the compound was classed as inactive in test [11]. Further, in [14], the activity change, positive = activation was -0.2% [at 42.5 µM] (inactive).

As to `C=CC(=O)OCC(C)C`, the Potency entry in test [1], in test [2], in test [3], in test [4], in [5] and in test [6] was “inactive” each time. For the same compound, the Potency entry in test [7], in test [8], in test [9], in test [18], in test [10] and in test [12] was “inactive” each time. Besides, the Potency result in test [13], in test [15] and in test [16] was “inactive” in each case. Besides, the outcome in test [11] was inactive. Besides, the activity change, positive = activation in test [14] was 5.29% (inactive).

Consider `C=CC(=O)OC(C)(C)C`, for which the Potency result in test [1], in test [2], in [3], in test [4], in test [5] and in test [6] was “inactive” throughout. The Potency entry in [9], in [18], in test [10], in test [12], in [15] and in [16] was “inactive” each time. Besides, in test [17], the Potency result is “inactive”. Also, the result in test [11] was inactive.

`CCOP(=S)(OCC)Oc1nc(Cl)c(Cl)cc1Cl`: the Potency entry in test [1], in test [2], in [3], in test [4], in test [6] and in [18] was “inactive” in each case. Further, the Potency result in [15] and in [17] was “inactive” throughout. Moreover, the Potency in [5] was 27.4 µM (active) and 30.6 µM (active); in test [12], 56.8 µM (active); in test [16], 21.9 µM (active) and inactive. Also, the result in test [11] was inactive.

`CC1Sc2c(C(=O)O)c(=O)c3cc(F)c(N4CCNCC4)cc3n21` (stereo not given): the Potency entry in [1], in test [2], in test [3], in test [4], in [5] and in [6] was “inactive” throughout. Further, the Potency result in test [7], in [8], in [9], in [18], in [10] and in test [12] was “inactive” throughout. Further, the Potency result in test [13], in [15], in test [16] and in test [17] was “inactive” in each case. Besides, the call in [11] was inactive. In [14], the activity change, positive = activation was 11.7% [at 42.5 µM] (inactive).

On to `C=CC(C)=O`, for which the Potency entry in [1], in [2], in [3], in test [4], in test [6] and in test [7] was “inactive” throughout. Moreover, the Potency entry in [8], in test [9], in test [10], in test [12], in test [13] and in test [15] was “inactive” throughout. In [16], the Potency entry is “inactive”. In addition, the compound was called inactive in test [11]. Also, the activity change, positive = activation in [14] was -0.611% (inactive).

As to `O=NN1CCNCC1`, the Potency result in [1], in test [2], in [3], in [4], in test [5] and in test [6] was “inactive” each time. In addition, the Potency entry in test [10], in test [12], in [15], in [16] and in test [17] was “inactive” each time. In addition, in test [11], the result was inactive.
